Test results published in PubChem BioAssay AID1159580 (chemical genetic matrix, 2015).
About 2,000 (36%) of roughly 5,500 compounds were called active. Not shown: some 18% with an inconclusive outcome. No stated cut-off is given here; in the data, active means normalized growth mostly below about 0.91 (no sharp cut-off); inconclusive means no clear call, values can overlap the other calls; inactive means mostly above about 0.92. Some of the results follow.

Experiment: chemical genetic growth profiling, strain panel (AID 1159580);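 further: tested at 20 µM; growth read once vehicle control cultures reached saturation at 30 °C; 1 = growth at the plate median or of vehicle wells; lower values mean less growth of the strain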
Conditions: S. cerevisiae deletion strains, growth OD

Measured: normalized growth

COc1ccc2c(c[n+](C)c3c4cc5c(cc4ccc23)OCO5)c1OC
active: locus YAL040C, strain CLN3, active compounds read low 0.583 | locus YER002W, strain NOP16, active compounds read low 0.58 | locus YGR078C, strain PAC10, active compounds read low 0.496 | locus YMR307W, strain GAS1, active compounds read low 0.131 | locus YNL175C, strain NOP13, active compounds read low 0.519 | locus YNL197C, strain WHI3, active compounds read low 0.69 | locus YNL224C, strain SQS1, active compounds read low 0.255 | locus YOR083W, strain WHI5 (second series), active compounds read low 0.175
